# Source: PubChem BioAssay
# KDM4E inh – qHTS Assay for Inhibitors of Human Jumonji Domain Containing 2E (JMJD2E); Lysine-specific demethylase 4E (Homo sapiens), B2RXH2; JMJD2E catalytic domain, FDH-coupled NADH fluorescence (FDH is formaldehyde dehydrogenase); Potency, µM (titrated, usually from 57.1 µM), for the others: at the highest dose activity change, negative = inhibition, most hits filed as inhibitors; actives 1.6% (n = 230,000); active means well fitted inhibition curve with a large enough effect, not every such curve was filed as active; inconclusive means small, poorly fitted or top-dose-only effect, or another doubt; inactive means no such curve, though single readings can be large or run the other way;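 further: potency means the concentration at half of the fitted maximal effect; 0% = wells with enzyme and -100% = buffer wells without enzyme; nearly all actives have a fitted effect of over 50% in size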
# Target sequence (B2RXH2 1-337 limits assumed): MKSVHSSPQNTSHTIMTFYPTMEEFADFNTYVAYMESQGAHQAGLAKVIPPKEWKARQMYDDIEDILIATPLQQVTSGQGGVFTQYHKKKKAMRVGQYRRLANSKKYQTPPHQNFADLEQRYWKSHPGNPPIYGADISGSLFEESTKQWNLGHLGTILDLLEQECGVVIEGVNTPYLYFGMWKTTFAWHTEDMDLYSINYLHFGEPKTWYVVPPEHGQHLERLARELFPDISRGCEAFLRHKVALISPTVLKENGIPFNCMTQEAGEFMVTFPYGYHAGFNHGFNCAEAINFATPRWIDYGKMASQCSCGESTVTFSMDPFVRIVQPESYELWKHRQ
# RGS12 GoLoco inh – qHTS Assay for Inhibitors of RGS12 GoLoco Motif Activity (Red Fluorophore). Guanine nucleotide-binding protein G(i) subunit alpha-1 (Homo sapiens), P63096. Gai1:RGS12 GoLoco peptide FP, rhodamine, 10 min. Potency, µM (series often up to 61.6 µM), for the others: at the highest dose activity, negative = inhibition, actives largely listed as inhibitors. actives 0.44% (n = 230,000). AID 880, 2007; active means well fitted inhibition curve with a large enough effect, not every such curve was filed as active; inactive means no such curve, though single readings can be large or run the other way; further: potency means the concentration at half of the fitted maximal effect; on the % scale 0 is the no-effect control and ±100 the full control effect; nearly all actives have a fitted effect of over 30% in size
# HTT aggregate – qHTS Multiplex Assay to Identify Dual Action Probes in a Cell Model of Huntington: Aggregate Formation (GFP); PC12 HttQ103-GFP aggregates, Acumen cytometry, 40 h; actives 1.1% (n = 220,000); Potency, µM (titrated, usually from 46.1 µM), without a hit: at the highest dose activity change, negative = inhibition, most hits filed as inhibitors; further: potency means the concentration at half of the fitted maximal effect; on the % scale 0 is the no-effect control and ±100 the full control effect; nearly all actives have a fitted effect of over 60% in size
#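 Compounds (qHTS titration) were added to PC12 cells expressing an ecdysone-driven HTT exon 1 Q103–GFP fusion after induction with 100 nM tebufenozide. Aggregate formation was measured as GFP objects in cell lysates.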
# VDR inh – Inhibitors of the vitamin D receptor (VDR): qHTS; Vitamin D3 receptor (Homo sapiens), P11473; VDR-SRC2-3 peptide fluorescence polarization, 2 h; Potency, µM, for the others: max response, negative = inhibition, usual class: inhibitors; actives 0.93% (n = 400,000); AID 504847, 2011; further: potency means the concentration at half of the fitted maximal effect; on the % scale 0 is the no-effect control and ±100 the full control effect
# Target sequence (P11473 whole entry, looked up): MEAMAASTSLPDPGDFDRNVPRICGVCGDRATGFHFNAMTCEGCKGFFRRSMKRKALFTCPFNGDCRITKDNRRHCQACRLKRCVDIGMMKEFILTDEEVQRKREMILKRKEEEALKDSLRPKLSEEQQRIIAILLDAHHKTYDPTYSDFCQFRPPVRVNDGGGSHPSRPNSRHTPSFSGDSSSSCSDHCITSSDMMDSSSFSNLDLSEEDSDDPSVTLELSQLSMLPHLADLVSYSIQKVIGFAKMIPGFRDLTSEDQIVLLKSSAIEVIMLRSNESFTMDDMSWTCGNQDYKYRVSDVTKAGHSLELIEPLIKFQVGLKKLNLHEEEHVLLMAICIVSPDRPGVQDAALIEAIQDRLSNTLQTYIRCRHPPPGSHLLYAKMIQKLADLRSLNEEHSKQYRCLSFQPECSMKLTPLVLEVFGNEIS
#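 Two reagent solutions held at 4 deg C in the dark were dispensed, compounds pinned at 23 nl, and the mixture incubated 2 h at room temperature. Read-out: fluorescence polarization of VDR–SRC2-3 peptide binding.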
# FBPA coupling cs – qHTS Assay for Inhibitors of Fructose-1,6-bisphosphate Aldolase from Giardia Lamblia: Coupling assay counterscreen; actives 0.67% (n = 290,000); coupling enzyme system counterscreen, AmpLite Red fluorescence; activity change, negative = inhibition, % at 58.2 µM, hits read low; in the data active means activity change below about -30%; further: on the % scale 0 is the no-effect control and ±100 the full control effect
#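 Activity here indicates interference with the coupling reaction, not aldolase inhibition. Compounds at 57.5 uM final met coupling enzymes for 10 min at RT; substrate and AmpLite Red detection followed, with a 525/598 nm fluorescence read after 20 min.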
# HTT ATP protect – qHTS Multiplex Assay to Identify Dual Action Probes in a Cell Model of Huntington: Cytoprotection (ATP); AID 1471, 2008; Potency, µM (titrated, usually from 56.4 µM), for inactives: cytoprotection (ATP increase), usual class: activators; actives 0.14% (n = 230,000); PC12 HTT-Q103 induced, cytoprotection, ATP luminescence, 40 h; further: potency means the concentration at half of the fitted maximal effect; % of control where 0% means no effect; nearly all actives have a fitted effect of over 45% in size
#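 Huntington model: PC12 line, ecdysone-inducible HTTQ103 exon1–GFP, tebufenozide 100 nM. Test articles in a dose series. Endpoint luminescence from cellular ATP.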
# * = called active by the depositor; ? = inconclusive; . = not tested or not shown; ! = not confirmed by another sample; [ ] = another dose, or the depositor's remark. Hits are enriched below; roughly 2.3% of the tested compounds scored in any of these assays. Unless noted, the call rests on the fitted dose curve; in most records, active means well fitted curve in the direction sought with a large enough effect; inconclusive means small, poorly fitted or top-dose-only effect, or another doubt; inactive means no such curve, though single readings can be large; an effect the other way counts as inactive or inconclusive.
SMILES,KDM4E inh,RGS12 GoLoco inh,HTT aggregate,VDR inh,FBPA coupling cs,HTT ATP protect
CN(C)/C=C1/C(=O)N(c2ccc([N+](=O)[O-])cc2)N=C1c1ccccc1,?,3.3%,-12.8%,.,6.0,9.4%[10 µM]
O=C(Cc1ccc(Cl)cc1)NCc1ccccc1Cl,-0.9%,-3.9%,-1.4%,7.4%,0.7,-40.3%
Cc1nc(NC(C)c2ccccc2)c2oc3ccccc3c2n1 (centres undefined),?,-13.8%,12.6µM*,13.2%,-1.1,-29.0%
COc1ccc(S(=O)(=O)Nc2nc3ccccc3nc2Nc2ccc3c(c2)OCO3)cc1,-0.1%,11.9%,-17.9%,.,4.7,-4.4%[1.9 µM]
CCN(C(=O)C(C)N1C(=O)/C(=C/c2ccco2)SC1=S)C1CCS(=O)(=O)C1 (centres undefined),.,.,.,4.0%,-22.4,.
Fc1ccc(CSc2nncn3c2cc2occc23)c(Cl)c1,.,.,.,-2.2%,.,.
Cc1nc2ccccc2n2c(O)c(CC(=O)O)cc12,?,12.6µM*,-17.7%,-6.3%,8.9,-4.4%
Cc1[nH]n(-c2ccccc2)c(=O)c1N=O,-10.4%,12.1%,0.631µM*,-0.3%,-4.0,.
COC(=O)CCCC1=CC2=C(c3ccccc3)C(=O)C(C)(OC(=O)C3CCCC3)C(=O)C2=CN1Cc1ccco1 (centres undefined),17.8µM*,-6.7%[14.2 µM],-34.7%[9.22 µM],-12.9%,-10.3,-10.2%[10 µM]
CC1=CN2C(=N)/C(=C/c3ccc([N+](=O)[O-])o3)C(=O)N=C2S1,28.2µM*,93.8%,?,?,-32.5*,-42.1%[10 µM]
Cc1ccc(CNc2ncnc(N)c2[N+](=O)[O-])cc1,16.9%,0.2%,4.47µM*,0.1%,0.3,6.1%
CCNc1nc(NCC)n2c(SCc3ccc(F)cc3)nnc2n1,-0.2%,11.7%,2.51µM*,-6.8%,2.4,13.0%[10 µM]
O=C(Nc1ccc(Cl)c(Cl)c1)Nc1ccc(N2CCCC2)c(S(=O)(=O)Nc2ccccc2Cl)c1,?,3.4%,?,-26.6%,0.1,14.5%[10 µM]
C=CCn1c(SCC)nc2sc3c(c2c1=O)CCc1ccccc1-3,0.6%,1.8%,3.6%,-8.6%,-2.2,-5.8%
COc1ccc(NC(=O)c2cc(S(=O)(=O)N3CCCCC3)ccc2N2CCCCC2)cn1,?,-2.1%,-2.1%,-5.3%,-35.0*,-21.2%
Cc1ccc(-n2nc(C)c(C(=O)NCCCN3CCN(c4ccccc4F)CC3)c2-n2cccc2)cc1,.,.,.,-1.3%,.,.
Cc1cccc(NC(=S)N/C(=N/S(=O)(=O)c2ccccc2)c2ccccc2)c1,5.4%,4.5%,10.4%,89.1µM*!,5.2,-17.0%
CC1(C)CCC2(C(=O)O)CC[C@]3(C)C(=CCC4[C@]5(C)CCC(O)C(C)(C)C5C(O)C[C@]43C)C2C1 (some centres undefined),?,-15.3%,.,-5.9%,7.0,-39.4%
COc1cccc(C2c3c(-c4ccccc4O)n[nH]c3C(=O)N2CCc2ccc(OC)c(OC)c2)c1 (centres undefined),.,.,.,-8.6%,.,.
Oc1cccc(O)c1O,.,-30.3%,7.0%,79.4µM*,.,14.3%
O=c1[nH]c2ccc(Cl)cc2c(-c2ccccc2)c1N1CCN(CCO)CC1,?,8.3%,-13.1%,-16.3%,4.8,-45.3%
O=C(CN1CCN(S(=O)(=O)c2ccc(F)cc2)CC1)c1ccc(O)c(O)c1,4.47µM*,-29.2%,-21.6%,16.9%,-6.4,-17.1%
Cc1nc(N)c(C#N)c(-c2cccnc2)c1C,?,5.2%,6.31µM*,-18.7%,-2.2,1.2%[10 µM]
COc1ccccc1C(=O)NCC(=O)NCCC(c1ccccc1)c1ccccc1,.,.,.,-6.4%,.,.
O=C(NC1CCCCC1)Oc1cc2oc(=O)sc2cc1Br,-15.4%,-14.5%,19.2%[9.22 µM],44.7µM*,2.1,-3.8%[10 µM]
SMILES,KDM4E inh,RGS12 GoLoco inh,HTT aggregate,VDR inh,FBPA coupling cs,HTT ATP protect
COc1cc2[nH]c3c(=O)n(CCN4CCOCC4)cnc3c2cc1OC,?,4.5%,-17.5%[9.22 µM],-22.7%,-5.9,10.4%[10 µM]
CCOC(=O)NC1(Nc2ccc(Cl)cn2)Oc2ccccc2O1,25.1µM*,-7.3%,3.0%[9.22 µM],.,-8.6,-65.9%[4.97 µM]
N#CCCn1c(=O)cnc2cnc(N3CCNCC3)nc21,.,0.0%,.,-1.9%,0.9,-6.6%
CC(=NNS(=O)(=O)c1cccc([N+](=O)[O-])c1)c1ccc(-n2ccnc2)cc1,.,.,.,-22.3%,.,.
COc1cccc(N2CCN(CC(=O)c3c[nH]c4ccc(OC)cc34)CC2C)c1 (centres undefined),?,150.3%,35.5µM*,1.7%,3.6,-17.6%[0.074 µM]
CC1=NN(c2ccccc2)C(=O)/C1=C/C=C/c1ccc(N(C)C)cc1,-0.6%,155.0%,?,79.4µM*,-13.1,-2.4%[10 µM]
CCCCN(CCO)CCCC,.,15.8µM*,.,-0.1%,.,-23.0%
Cc1[nH]n(-c2ccccc2)c(=O)c1N=Nc1ccc(F)cc1,.,.,.,10.9%,1.1,.
COc1cccc(Nc2ncc3nc(C)c(=O)n(C4CC4)c3n2)c1,.,24.9%,.,5.7%,0.2,-32.8%
Cn1c(SCC(=O)c2cc(Cl)c(Cl)s2)nnc1-c1ccco1,-4.8%,-3.8%,-13.2%[9.22 µM],-21.8%,13.5,-10.2%[10 µM]
O=C(CSc1n[nH]c(-c2ccncc2)n1)Nc1ccc(Cl)c(Cl)c1,.,.,.,22.4%,1.6,.
Nc1ccc2ncccc2c1,?,67.8%,?,13.7%,-38.6*,-16.8%
CC1CCN(C(=S)c2cn(Cc3ccccc3F)c3ccccc23)CC1,5.2%,1.1%,15.8µM*,-14.4%,-2.7,-35.5%
CN(c1ccccc1)S(=O)(=O)c1cccc(C(=O)Nc2nccs2)c1,?,11.8%,-19.7%,-5.4%,2.8,-127.4%
C/C(=C1/C(=O)N(c2ccc([N+](=O)[O-])cc2)N=C1c1ccccc1)N(C)C,1.8%,2.8%,12.6µM*,.,-1.4,-38.4%
CN(CC(=O)Nc1ccc(F)cc1)S(=O)(=O)c1ccc2c(c1)c(=O)n(C)c(=O)n2C,.,.,.,6.9%,.,.
CCOC(=O)CN=C1CC(C)(C)CC2=C1Sc1ncnc(N(C)C)c1N2,?,12.3%,12.9%,-13.0%,-47.4*,-17.1%
O=C(/C=C/c1ccccc1)c1cccs1,-7.9%,5.6%,.,11.2µM*,0.6,6.3%[1.9 µM]
COc1cc(N)c2ncccc2c1OC,.,.,.,-12.4%,.,.
